Compound activity deposited in PubChem by National Center for Advancing Translational Sciences (NCATS).
FLuc modulator = qHTS profiling assay for firefly luciferase inhibitor/activator using purifed enzyme and Km concentrations of substrates (counterscreen for miR-21 project). purified FLuc, Km substrates, luminescence inhibition. Potency, µM (top dose mostly 57.5 µM), inactives show at the top dose activity change, negative = inhibition, most hits filed as inhibitors. actives 6.9% (n = 360,000). AID 588342, 2011;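 also: plate controls were vehicle for no effect and reference inhibitor for full effect; nearly all actives have a fitted effect of over 55% in size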
Target sequence (P08659 whole entry, looked up): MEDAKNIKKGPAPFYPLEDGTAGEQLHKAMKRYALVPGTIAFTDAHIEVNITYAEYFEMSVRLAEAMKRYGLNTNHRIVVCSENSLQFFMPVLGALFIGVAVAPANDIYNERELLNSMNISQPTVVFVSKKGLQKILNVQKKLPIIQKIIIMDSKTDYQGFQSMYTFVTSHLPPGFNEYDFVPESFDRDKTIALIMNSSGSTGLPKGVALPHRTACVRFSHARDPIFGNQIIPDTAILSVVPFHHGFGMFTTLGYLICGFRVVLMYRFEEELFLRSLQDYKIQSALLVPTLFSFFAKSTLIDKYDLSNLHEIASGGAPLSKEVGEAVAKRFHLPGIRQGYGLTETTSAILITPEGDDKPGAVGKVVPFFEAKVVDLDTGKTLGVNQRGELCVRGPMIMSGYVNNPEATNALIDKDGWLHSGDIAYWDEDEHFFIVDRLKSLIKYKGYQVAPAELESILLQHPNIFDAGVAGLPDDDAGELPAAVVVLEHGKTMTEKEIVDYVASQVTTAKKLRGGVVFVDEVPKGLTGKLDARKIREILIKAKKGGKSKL
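Biochemical qHTS of compounds, final roughly 60 µM downward over six points, against 10 nM purified firefly luciferase using Km concentrations of substrates (10 uM D-luciferin, 10 uM ATP) in Tris acetate pH 7.5 buffer; luminescence output.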
ELG1 genotoxic = qHTS screen for small molecules that induce genotoxicity in human embryonic kidney (HEK293T) cells expressing luciferase-tagged ELG1; actives 1.3% (n = 330,000); Potency, µM (titrated, usually from 46 µM), for inactives: at the top dose activity change, positive = activation, usual class: activators; HEK293T ELG1-luciferase reporter, luminescence, 16 h; also: % of control where 0% means no effect; nearly all actives have a fitted effect of over 60% in size
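ELG1-luciferase HEK293T cells, 2,000/well; compound pinned in; 16 hr, 37 °C, 5% CO2; ONE-Glo, 30 min RT; luminescence on CCD imager.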
Rab9 promoter act = qHTS Assay for Rab9 Promoter Activators. Huh7 Rab9 promoter-luciferase reporter, luminescence, 24 h. Potency, µM (titrated, usually from 9.22 µM), without a hit: at the highest dose activation, negative = inhibition, usual class: activators. actives 2.8% (n = 320,000); also: % of control where 0% means no effect; nearly all actives have a fitted effect of over 60% in size
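Cell-based reporter: Huh7 stable for Rab9 promoter-driven luciferase, plated in reduced-serum medium with 10% FBS at 1500 cells/well, compound-treated 24 h at 37 °C, luminescence read after 10 min reagent.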
ELG1 DNA repair = qHTS screen for small molecules that inhibit ELG1-dependent DNA repair in human embryonic kidney (HEK293T) cells expressing luciferase-tagged ELG1; HEK293T ELG1-luciferase reporter, luminescence, 16 h; DNA damage induced by 5-fluorouridine; Potency, µM (titrated, usually from 46.1 µM), inactives show at the top dose activity change, negative = inhibition, actives largely listed as inhibitors; actives 2.3% (n = 330,000); also: % is scaled to controls: 0 for no effect and ±100 for the full control effect; nearly all actives have a fitted effect of over 55% in size
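In this reporter screen, reduction of luminescence relative to DMSO vehicle indicated activity. Compounds and 5-fluorouridine were added together to 2,000 cells per well, incubated for 16 hr at 37 °C, then developed with ONE-Glo.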
SMN2 splice enh = qHTS Assay for Enhancers of SMN2 Splice Variant Expression; AID 1458, 2008; Potency, µM (doses to about 46.1 µM), for inactives: at the top dose activity change, positive = activation, usual class: activators; actives 2.8% (n = 210,000); HEK293 SMN2-luciferase splicing reporter, luminescence, 30-36 h; also: % of control where 0% means no effect; nearly all actives have a fitted effect of over 55% in size
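HEK293 cells carry an SMN2 […]–luciferase reporter in which exon 7 inclusion puts luciferase in frame. Cells were plated 10-12 h before compound addition, then incubated 30-36 h at 37C. ONE-Glo luminescence was read; sodium butyrate at 4.5 mM final served as control.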
NPC1 prom act = qHTS Assay for NPC1 Promoter Activators. AID 485313, 2010. actives 2.4% (n = 320,000). Potency, µM (series often up to 9.22 µM), inactives show top-dose activation, hits mostly activators. Huh7 NPC1 promoter luciferase reporter, 24 h; also: % of control where 0% means no effect; nearly all actives have a fitted effect of over 60% in size
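Luminescence read-out of NPC1 promoter-driven luciferase in stably transfected Huh7 cells; compounds delivered in DMSO and left 24 h at 37C, 5% CO2, qHTS titration format.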
An asterisk follows results filed as active; ? = inconclusive; / = no result given; [ ] = another dose, or the depositor's remark. Compounds with a hit are over-represented: about 9.4% of the library has one in this group of screens. Calls follow the shape of the dose curve; as a rule, active = well fitted curve in the direction sought with a large enough effect; inconclusive = small, poorly fitted or top-dose-only effect, or another doubt; inactive = no such curve, though single readings can be large; an effect the other way counts as inactive or inconclusive. Potency is read from the fitted curve at half-maximal effect.

SMILES	FLuc modulator	ELG1 genotoxic	Rab9 promoter act	ELG1 DNA repair	SMN2 splice enh	NPC1 prom act
NCCSC[C@H](N)C(=O)O	/	/	/	/	-6.6%[9.22 µM]	/
CC(=O)Nc1ccc2nc(-c3cccnc3)[nH]c2c1	?	2.4%	12.0%	2.9%	-11.9%	0.3%
Cc1cc(C)c2c(N)c(C(=O)Nc3ccc(C)c(C)c3)sc2n1	1.69µM*	1.16µM*	0.631µM*	?	/	1µM*
COc1ccc(CN2CCN(C(=O)c3ccc(CNS(=O)(=O)c4ccc(C)cc4)cc3)CC2)c(OC)c1OC	-0.3%	-9.9%	-9.5%	9.2µM*	/	-2.4%
CCc1ccc(NC(=O)CSc2nc(=O)n(Cc3ccncc3)c3c2CCC3)cc1	0.2%	/	/	/	/	/
O=C(/C=C/c1ccccc1Cl)OCC(=O)N1CCCC1	/	1.1%	/	?	/	/
CCc1nnc(SC(CC)C(=O)NCCOC)c2cc3occc3n12 (centres undefined)	-7.8%	/	/	/	/	/
COc1ccc(N2CCN(C(CNC(=O)C(=O)NCCc3ccccc3)c3cccnc3)CC2)cc1 (centres undefined)	-15.3%	/	/	/	/	/
CN(C)S(=O)(=O)c1ccc(C(=O)NCCOc2ccc(F)cc2)cc1	?	13µM*	?	?	20.4%	26.0%
O=C(NCCc1ccccc1)c1cnc2sc(N3CCCCCC3)nn2c1=O	-8.4%	/	/	/	/	/
COCCCN1C(=O)c2ccc(C(=O)Nc3cccc(OC)c3)cc2C1=O	10.7µM*	?	7.7%	?	-7.8%	-1.0%
COc1ccccc1-n1c(=O)oc2ccc(Cl)cc2c1=O	13.5µM*	5.7%	3.6%	-14.8%	/	?
O=C(CC(SCCO)c1ccc([N+](=O)[O-])cc1)c1ccco1 (centres undefined)	2.1%	?	0.2%	?	/	-4.6%
Cc1ccccc1C	/	/	/	/	-3.3%	/
CCOc1ccc(NC(=O)NCCN2CCN(c3cc(Cl)ccc3C)CC2)cc1	?	/	/	/	7.1%	/
Cc1ccc(C2=C/C(=C/c3cccnc3)C(=O)O2)c(C)c1	6.01µM*	1.0%	1.3%	14.1%	8.5%	-2.6%
COc1cccc(CN2CCN(C(=O)c3ccc(-c4ccccc4)cc3)CC2)c1OC	-13.2%	-8.6%	-8.2%	18.3µM*	-9.3%	-4.7%
COc1ccc(Cn2c(/C=C/c3ccccc3)nc3ccccc32)cc1	0.849µM*	?	1.26µM*	?	?	2.51µM*
COc1ccc(NC(=O)NC(=O)c2ccccc2)cc1	?	?	0.708µM*	?	/	1µM*
Cn1c(=O)[nH]c(=O)c2c1nc(SCC(N)=O)n2Cc1cccc(Br)c1	1.3%	20.6µM*	-8.2%	?	/	1.8%
Cc1cc(C)cc(NC(=O)c2cc(Cl)sc2Cl)c1	?	-0.9%	-0.9%	2.1%	1.6%	2.3%
Oc1[nH]c2ccccc2c1N=Nc1nc2ccccc2s1	1.35µM*	0.461µM*	1.12µM*	?	2.51µM*	3.55µM*
CN(N=O)c1ccc(/C=C\c2ccnc3ccccc23)cc1	/	/	/	/	0.0%[9.22 µM]	/
Cc1ccc(C(=O)Nc2ccc3c(c2)CCC3)o1	4.26µM*	3.26µM*	2.82µM*	?	4.47µM*	3.16µM*
CC(C)(C)C(=O)Nc1ccc(C(=O)Nc2cc(NC(=O)c3ccc(NC(=O)C(C)(C)C)cc3)cc(C(=O)O)c2)cc1	4.26µM*	11.6%	29.8%	?	/	18.2%
O=c1c(-c2ccc3c(c2)OCCO3)coc2cc(OC3OC(CO)C(O)C(O)C3O)ccc12 (centres undefined)	10.7µM*	?	0.501µM*	?	/	0.562µM*
